GPR7 antagonist – human neuropeptides B/W receptor 1 antagonism | GPR7-expressing cells, fluorescence antagonist assay | hit rate 1.1% among 290,000 | P48145 | inhibition, % at 4.4 µM; in the data active = inhibition above about 16%, passing the limit was not always enough;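 also: cells stimulated with the agonist NPW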
Target sequence (P48145 whole entry, looked up): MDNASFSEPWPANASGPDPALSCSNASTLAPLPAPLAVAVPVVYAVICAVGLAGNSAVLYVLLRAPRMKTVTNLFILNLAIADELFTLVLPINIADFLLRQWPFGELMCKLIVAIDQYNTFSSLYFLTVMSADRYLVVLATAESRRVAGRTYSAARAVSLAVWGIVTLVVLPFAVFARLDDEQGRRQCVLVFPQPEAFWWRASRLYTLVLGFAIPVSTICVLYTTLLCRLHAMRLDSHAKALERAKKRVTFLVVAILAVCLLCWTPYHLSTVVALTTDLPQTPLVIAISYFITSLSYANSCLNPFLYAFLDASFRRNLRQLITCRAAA
TMEM16A inh – inhibitors of mouse TMEM16A calcium-activated chloride channel; normalized B-score (activity score, 25-100; higher = stronger inhibition) at 10 µM; HEK293 TMEM16A/YFP iodide influx fluorescence, ionomycin; hit rate 1.2% among 310,000; Q8BHY3;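 active = ratio plate-corrected score three or more library SD toward inhibition, starting fluorescence score within five deviations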;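 also: score derived from kinetic fluorescence span divided by baseline fluorescence per well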
CHT allo act – allosterically activates the human high affinity choline transporter | Q9GZV3 | CHT-expressing cells, membrane potential dye, choline EC20; stronger effect = higher value; LV-AA mutant CHT in HEK293 cells | B-score at 10 µM | hit rate 0.49% among 310,000 | AID 488977;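 active = initial fluorescence not abnormally high and integrated response B-score, plate-corrected, over 3 SD above library mean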
TMEM16A act – activates or potentiates the mouse TMEM16A chloride channel; AID 623877; HEK293 TMEM16A/YFP-H148Q/I152L, iodide quench fluorescence; stronger effect = lower value; B-score at 10 µM; hit rate 0.3% among 340,000;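 active = fluorescence-ratio B-score plate-corrected deviation score at least 3 library SD below zero, with starting fluorescence score within 5 deviations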;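 also: channel opened by trigger with iodide after compound preincubation; score built on the fluorescence ratio of max minus min over baseline; more negative score means more quench and so TMEM16A activation or potentiation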
CHT block – human CHT choline transport inhibition; B-score at 10 µM; CHT-expressing cells, membrane potential dye, choline response; stronger effect = lower value; hit rate 0.86% among 310,000;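 active = B-score over 3 SD under the library average, and starting fluorescence ratio not unusually high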;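 also: choline stimulus applied at its EC90 after an EC20 pre-addition; B-score computed on integrated fluorescence ratio after choline addition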
Kir21 block – inhibitors of mouse Kir2.1 inward-rectifier potassium channel. P35561. HEK293-Kir2.1, FluxOR thallium flux fluorescence; stronger effect = lower value. B-score at 10 µM. hit rate 0.85% among 310,000. AID 1672;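 active = fluorescence ratio B-score at or below minus 3 SD of library scores, with starting-brightness B-score within 2 SD, cut at about -4.2 in these data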;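 also: channel flux triggered by added potassium and thallium sulfate stimulus; B-score of peak minus minimum fluorescence over baseline after thallium stimulus; more negative B-score means stronger Kir2.1 block with less thallium influx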
Target sequence (P35561 whole entry, looked up): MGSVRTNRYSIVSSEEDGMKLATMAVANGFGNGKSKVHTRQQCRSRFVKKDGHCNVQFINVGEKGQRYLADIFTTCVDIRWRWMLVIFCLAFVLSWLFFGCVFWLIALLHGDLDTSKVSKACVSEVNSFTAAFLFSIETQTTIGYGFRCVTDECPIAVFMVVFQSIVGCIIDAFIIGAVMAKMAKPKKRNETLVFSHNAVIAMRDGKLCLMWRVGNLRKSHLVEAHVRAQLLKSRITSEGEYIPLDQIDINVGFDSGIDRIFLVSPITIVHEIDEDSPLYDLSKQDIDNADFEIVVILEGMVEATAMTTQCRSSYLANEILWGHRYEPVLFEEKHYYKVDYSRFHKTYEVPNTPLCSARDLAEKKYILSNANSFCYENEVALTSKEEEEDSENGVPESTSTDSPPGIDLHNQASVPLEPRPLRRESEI
Large screens that a line does not name were inactive. Rows were chosen to be rich in hits. Some 3.7% of all compounds tested hit in one or more screens of this group.

CCC1CCCCN1C(=O)c1ccc(OC2CCN(C(=O)CCOC)CC2)cc1 (stereo not drawn)	none
CC(SCC(=O)Nc1ccc(S(=O)(=O)N2CCCCC2)cc1)C(=O)O (stereo not drawn)	GPR7 antagonist 19
Cc1cccc2nc(COc3ccc(-c4ccccc4)cc3)cn12	TMEM16A inh 100 (no result: TMEM16A act)
O=C1NC(=O)C(=Cc2ccccc2[N+](=O)[O-])S1	none (no result: GPR7 antagonist, TMEM16A inh, CHT allo act, CHT block, Kir21 block)
CCOC(=O)c1sc(NC(=O)CSc2n[nH]c(-c3ccccc3)n2)c(C#N)c1C	TMEM16A inh 100
Cc1ccc2nc(CSc3nnc4ccccn34)cc(=O)n2c1	GPR7 antagonist 17
O=C(Nc1ccc2c(c1)OCO2)C1CCN(C(=O)c2ccc(Br)cc2)CC1	none
CC(Sc1nnc(COc2ccc(Cl)cc2)n1Cc1ccco1)C(=O)N1CCNC1=O (stereo not drawn)	none (no result: GPR7 antagonist, TMEM16A inh, CHT allo act, CHT block, Kir21 block)
Cc1ccc(NC(=O)C2CCCN(S(=O)(=O)c3cccnc3)C2)c(C)c1 (stereo not drawn)	none
CCC(C(=O)OCC(=O)Nc1cc(Cl)ccc1Cl)c1ccccc1 (stereo not drawn)	TMEM16A inh 25
CCCS(=O)(=O)N1CCN(C2CCC(C)CC2)CC1 (stereo not drawn)	none
CC1=C(Nc2ccc(C(=O)O)cc2)C(=O)c2ccccc2C1=O	none
CC(=O)c1cnc(Nc2nc(C)c3ccc(C)cc3n2)nc1C	none
CC(C)CCCCCCNC(=S)Nc1ccc(S(=O)(=O)N2CCOCC2)cc1	TMEM16A inh 100
CCCCn1c(N)c(N(CC(C)C)C(=O)CCCc2nc3ccccc3c(=O)[nH]2)c(=O)[nH]c1=O	none (no result: GPR7 antagonist)
NC(=S)NNC(=O)COc1ccccc1O	none
COc1ccc(Cl)cc1-c1n[nH]c(=S)n1Cc1ccccc1	Kir21 block -4.34
CCOC(=O)c1sc(NC(=O)c2cc(-c3ccccc3)nc3ccccc23)c(C#N)c1C	TMEM16A inh 100
Cc1cccc2nc(CSc3ccc(Cl)cc3)cn12	none
CCOc1ccc(N(Cc2ccc(C(=O)O)cc2)S(=O)(=O)c2ccc(C)cc2)cc1	none
COc1cc(CNCc2ccccc2)cc(Cl)c1OC	none
O=C(COc1cccnc1[N+](=O)[O-])Nc1ccc(S(=O)(=O)N2CCOCC2)cc1	none
COc1ccc(S(=O)(=O)N2CCN(C(=O)c3cc4c(s3)CCCC4)CC2)cc1	TMEM16A act -34.2 (no result: GPR7 antagonist, TMEM16A inh, CHT allo act, CHT block, Kir21 block)
COc1ccc(-c2csc(NC(C)c3nc4cc(C(F)(F)F)ccc4n3CCOCCO)n2)cc1 (stereo not drawn)	TMEM16A inh 25 (no result: GPR7 antagonist)
CCC(=O)N(CCC(c1ccccc1)c1ccco1)Cc1cccs1 (stereo not drawn)	CHT allo act 9.5, Kir21 block -7.4
COc1ccc(NC(=O)Cn2nnc(-c3ccccc3NS(=O)(=O)c3ccc(OC)cc3)n2)cc1	GPR7 antagonist 26
COc1cc(C(=S)N2CCOCC2)ccc1OC(=O)c1cccc(C)c1	TMEM16A inh 25
O=[N+]([O-])/C=C/c1c(OCc2ccccc2)ccc2ccccc12	Kir21 block -7.9
COc1ccc(S(=O)(=O)NCCSC(C)(C)C)c(Cl)c1Cl	TMEM16A inh 25
CCN(CCNC(=O)c1ccc(C#N)cc1)c1cccc(C)c1	none
COc1ccc(S(=O)(=O)N2CCc3cc4c(cc3C2C)OCCCO4)cc1 (stereo not drawn)	Kir21 block -4.44
C1CCN(CCCNC2C3CC4CC(C3)CC2C4)C1 (stereo not drawn)	Kir21 block -11
COc1ccc(-c2nc(CSCC(=O)NCc3ccco3)c(C)o2)cc1	TMEM16A inh 100
O=C(O)c1ccccc1Nc1cccc(OCc2ccc3ccccc3n2)c1	TMEM16A inh 100 (no result: GPR7 antagonist, Kir21 block)
CCc1nn2cc(C(=O)c3cc(Cl)ccc3O)cnc2c1-c1ccc(F)cc1	TMEM16A inh 100
CN(C)CCNc1ncnc2oc(-c3ccccc3)c(-c3ccccc3)c12	Kir21 block -4.7
CCN(CC)c1ccc(/C=N/OCC(=O)Nc2cccc(C)c2)cc1	TMEM16A inh 25
Cn1c(=O)c2c(ncn2CC(=O)Nc2nc(-c3ccccc3Cl)cs2)n(C)c1=O	TMEM16A act -10
Cc1ccc(C)c(N2CCN(C(=O)C3CCCN(c4ncnc5c4nc4n5CCCCC4)C3)CC2)c1 (stereo not drawn)	CHT block -7.4
COc1cc(Cl)c(C)cc1NC(=O)CC1SC(N2CCOCC2)=NC1=O (stereo not drawn)	none (no result: GPR7 antagonist, TMEM16A inh, CHT allo act, CHT block, Kir21 block)
CCOc1ccc(C(=O)NCc2ccco2)cc1Cl	none
O=C(OCC(=O)N1CCN(C(=O)c2ccco2)CC1)c1cc(-c2ccc(Cl)c(Cl)c2Cl)nc2ccccc12	none
CC(C(=O)OCC(=O)N1CCN(c2ccccc2)CC1)N1C(=O)c2ccccc2C1=O (stereo not drawn)	none (no result: GPR7 antagonist, TMEM16A inh, CHT allo act, CHT block, Kir21 block)
O=[N+]([O-])c1ccc(N=Nc2ccc(O)cc2O)cc1	TMEM16A inh 100, CHT block -9.9
CC(=O)c1ccc(N2CCN(C(=S)Nc3ccc(Oc4ccccc4)cc3)CC2)cc1	GPR7 antagonist 24
C[C@@H](C(O)c1ccccc1)N(C)C(=O)CCc1ccccc1 (stereo partly drawn)	none
O=C(CN1C(=O)NC2(CCCC2)C1=O)N1CCN(S(=O)(=O)c2cccc(C(F)(F)F)c2)CC1	none (no result: GPR7 antagonist)
Cc1nn(CC(=O)Nc2nnc(CC(=O)N3CCCC3)s2)c(=O)c2ccccc12	GPR7 antagonist 18
COCCNC(=O)/C(C#N)=C/c1c(N2CCCCCC2)nc2ccccn2c1=O	none
CC1=[N+](C)c2c(ccc3cccnc23)C1(C)C	GPR7 antagonist 28 (no result: TMEM16A inh, CHT allo act, CHT block, Kir21 block)
O=C(Cc1cccc(C(F)(F)F)c1)Nc1ccccc1	none
CC(=O)Nc1ccc(-c2csc(-c3cccnc3)n2)cc1	none
Cc1ccc(S(=O)(=O)N2CCCCC2)cc1C(=O)OC(C)C(=O)NCC1CCCCC1 (stereo not drawn)	none (no result: GPR7 antagonist, TMEM16A inh, CHT allo act, CHT block, Kir21 block)
Cc1ccnc(SCCn2c(N3CCC(C)CC3)nc3c2c(=O)[nH]c(=O)n3C)n1	none (no result: TMEM16A inh, CHT allo act, CHT block, Kir21 block)
CCOc1ccc(N2C=Nc3ccc(OCC)cc3C2)cc1	none
CC1=NN(c2ccccc2)C(=O)/C1=C/c1ccc(Cl)cc1	TMEM16A inh 25
COc1cc(NS(=O)(=O)c2ccc(NC(=S)Nc3ccccc3)cc2)nc(OC)n1	none
Cc1noc(C)c1CSc1nnc2scc(-c3ccc(Cl)cc3)n12	Kir21 block -4.4
COc1ccc(CN(C)C(=O)CSc2nnc(C3CC3)n2C2CC2)cc1	none (no result: GPR7 antagonist, TMEM16A inh, CHT allo act, CHT block, Kir21 block)
C#CCOCCOCCOCCNc1nc(N2CCN(C(=O)CCCCCCCCCCNC(=O)[C@H](CCCCN)n3cc(CCCC(=O)O)nn3)CC2)nc(N2CCN(C(=O)CCCCCCCCCCNC(=O)[C@H](CCCN=C(N)N)n3cc(C[C@@H](C)CC)nn3)CC2)n1	TMEM16A inh 100, TMEM16A act -16 (no result: GPR7 antagonist, Kir21 block)
C/C(=N/OC(=O)c1c(-c2ccccc2Cl)noc1C)c1cnccn1	none
Cc1c(Cl)cccc1NC(=O)C1=COCCO1	none (no result: GPR7 antagonist)
COc1ccc(-c2nc3ccccc3n2Cc2ccccc2)cc1	none
CC1CCCCN1C(=O)CN1CCN(S(=O)(=O)c2ccc(Br)cc2Cl)CC1 (stereo not drawn)	none (no result: GPR7 antagonist, TMEM16A inh, CHT allo act, CHT block, Kir21 block)
Cc1ccc2c(c1)N(CC(=O)NCCCN1CCCCC1)C(=O)CO2	none
O=C(COc1ccc(Cl)cc1)Nc1ncccn1	none
O=C(COC(=O)c1ccc(OC(F)F)cc1)NCc1cccs1	none (no result: GPR7 antagonist, TMEM16A inh, CHT allo act, CHT block, Kir21 block)
O=C(N/N=C/c1sc(N2CCOCC2)nc1-c1ccccc1)c1ccccc1O	TMEM16A inh 100
COc1ccc(-c2nc(C)ncc2-c2csc(C)n2)c(O)c1	none
Cc1cc(SCC(=O)Nc2cccc(S(=O)(=O)NC3=NCCCCC3)c2)nc2ccccc12	TMEM16A act -5.4
